In the supplement of paper PMC10849652 one finds log2 fold change data, which are given here for 16 targets.

Of roughly 7,900 targets only a part is listed; those with a hit were picked by preference. About 0.6% of all pairs of compound and target were hits. Values without a mark were called inactive.

Assay in all cases: log2 fold change, soluble protein after heating vs DMSO (PISA); higher = thermal stabilisation; K562 cells, 10 uM, 30 min; active = over 0.2 and 3.5 SD of the protein, either way, in both replicates (recomputed)
Compound in assay [1]: NC(=O)Nc1cc(-c2cccc(F)c2)sc1C(=O)N[C@H]1CCCNC1
Put shortly:
(§1)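 Soluble protein was defined as the supernatant after 21,000xg for 90 min. It came from K562 cells at 2×10^6 cells/mL given 10 μM compound for 30 min, heated in aliquots for 3 min across 48°C-58°C, pooled, and extracted in PBS with 0.5% NP-40 at 4°C, and was quantified by TMTpro 16plex LC-MS/MS with equalised channel sums. Thermal stability against control samples, from duplicates, is reported as log2 fold change.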

Compound in assay [2]: NC(=O)c1cnc(N[C@@H]2CCCC[C@@H]2N)nc1Nc1cccc(-n2nccn2)c1
Put shortly: as §1

Compound in assay [3]: NC1(c2ccc(-c3nc4ccn5c(=O)[nH]nc5c4cc3-c3ccccc3)cc2)CCC1
Put shortly:
as §1

Compound in assay [4]: NCC(=O)Nc1ccc(-n2nc(C(F)(F)F)cc2-c2ccc3c(ccc4ccccc43)c2)cc1
In a few lines: as §1

Compound in the next assay: Nc1ccccc1NC(=O)c1ccc(CNC(=O)OCc2cccnc2)cc1 [entinostat]
In a few lines: as §1

Compound in a further assay: O=C(CCCCCCC(=O)Nc1ccccc1)NO [vorinostat]
Put shortly:
as §1

Compound in another assay: O=C(CCCCCCNC(=O)c1cnc(N(c2ccccc2)c2ccccc2Cl)nc1)NO [citarinostat]
In a few lines: as §1

Compound in another assay: O=C(O)c1ccc2c(c1)nc(Nc1cccc(Cl)c1)c1ccncc12 [silmitasertib]
Put shortly:
as §1

Compound in assay [5]: O=C1NC(=O)C(c2cnc3ccccn23)=C1c1cn2c3c(cc(F)cc13)CN(C(=O)N1CCCCC1)CC2
Put shortly: as §1

Compound in assay [6]: c1cc(OCCN2CCCCC2)cc(-c2n[nH]c3ccc(-c4nnc[nH]4)cc23)c1
Put shortly: as §1

Compound in another assay: c1cn2cc(-c3ccc4cn[nH]c4c3)nc(Nc3ccc(N4CCOCC4)cc3)c2n1 [entospletinib]
Put shortly:
as §1

Chain of UniProt Q14194 (Q14194 whole entry, looked up): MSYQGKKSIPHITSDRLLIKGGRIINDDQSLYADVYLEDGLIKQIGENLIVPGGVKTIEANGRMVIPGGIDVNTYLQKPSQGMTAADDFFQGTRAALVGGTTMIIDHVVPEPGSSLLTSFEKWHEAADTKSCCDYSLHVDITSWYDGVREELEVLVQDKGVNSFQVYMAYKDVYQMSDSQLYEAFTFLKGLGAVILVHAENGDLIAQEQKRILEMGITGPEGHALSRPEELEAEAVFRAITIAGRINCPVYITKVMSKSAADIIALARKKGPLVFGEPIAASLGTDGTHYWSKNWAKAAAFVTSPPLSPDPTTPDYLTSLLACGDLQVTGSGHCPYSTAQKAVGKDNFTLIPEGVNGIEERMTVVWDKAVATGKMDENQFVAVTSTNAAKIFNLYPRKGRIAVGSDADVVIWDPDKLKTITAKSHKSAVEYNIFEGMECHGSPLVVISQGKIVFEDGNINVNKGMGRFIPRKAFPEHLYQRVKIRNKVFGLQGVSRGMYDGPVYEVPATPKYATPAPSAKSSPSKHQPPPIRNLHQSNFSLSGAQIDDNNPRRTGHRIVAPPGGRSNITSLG
Chain of UniProt P24863 (P24863 whole entry, looked up): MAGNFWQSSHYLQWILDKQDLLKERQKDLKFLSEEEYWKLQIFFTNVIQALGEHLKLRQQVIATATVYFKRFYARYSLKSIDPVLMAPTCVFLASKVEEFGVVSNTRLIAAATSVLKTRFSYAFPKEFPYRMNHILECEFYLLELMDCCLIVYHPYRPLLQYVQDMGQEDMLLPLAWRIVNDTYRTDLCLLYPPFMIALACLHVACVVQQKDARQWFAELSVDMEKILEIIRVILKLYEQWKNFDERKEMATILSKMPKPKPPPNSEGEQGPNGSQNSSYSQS
Chain of UniProt Q92828 (Q92828 whole entry, looked up): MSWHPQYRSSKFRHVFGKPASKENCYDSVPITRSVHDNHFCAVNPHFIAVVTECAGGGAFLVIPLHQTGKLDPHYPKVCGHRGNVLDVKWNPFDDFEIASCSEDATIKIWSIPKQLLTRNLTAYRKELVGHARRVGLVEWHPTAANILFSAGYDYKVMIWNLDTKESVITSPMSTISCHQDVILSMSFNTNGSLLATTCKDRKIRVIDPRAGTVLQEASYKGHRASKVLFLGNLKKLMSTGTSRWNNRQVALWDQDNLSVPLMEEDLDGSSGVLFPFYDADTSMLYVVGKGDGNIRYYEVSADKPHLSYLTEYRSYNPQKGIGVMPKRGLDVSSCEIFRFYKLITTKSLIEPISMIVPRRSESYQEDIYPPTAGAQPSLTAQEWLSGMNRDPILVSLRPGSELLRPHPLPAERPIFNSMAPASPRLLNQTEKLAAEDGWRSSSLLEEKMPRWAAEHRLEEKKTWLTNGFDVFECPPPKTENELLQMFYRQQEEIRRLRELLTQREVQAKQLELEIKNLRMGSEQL
Chain of UniProt P33240 (P33240 whole entry, looked up): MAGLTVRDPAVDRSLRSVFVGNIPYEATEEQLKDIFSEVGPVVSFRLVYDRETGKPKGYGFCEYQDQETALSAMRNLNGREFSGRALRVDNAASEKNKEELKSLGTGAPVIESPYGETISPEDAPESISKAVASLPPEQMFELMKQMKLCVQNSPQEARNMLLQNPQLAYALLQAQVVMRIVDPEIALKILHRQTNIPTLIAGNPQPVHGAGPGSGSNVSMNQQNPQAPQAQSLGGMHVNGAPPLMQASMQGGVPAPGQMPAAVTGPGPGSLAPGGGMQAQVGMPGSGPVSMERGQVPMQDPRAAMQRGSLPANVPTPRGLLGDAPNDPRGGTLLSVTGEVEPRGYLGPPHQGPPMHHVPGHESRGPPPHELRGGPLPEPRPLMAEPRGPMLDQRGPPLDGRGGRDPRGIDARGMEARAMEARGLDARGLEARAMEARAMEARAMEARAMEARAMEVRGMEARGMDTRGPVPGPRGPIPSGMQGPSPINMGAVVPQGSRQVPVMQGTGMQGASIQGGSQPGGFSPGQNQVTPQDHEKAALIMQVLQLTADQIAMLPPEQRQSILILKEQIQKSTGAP
Chain of UniProt Q9Y2V0 (Q9Y2V0 whole entry, looked up): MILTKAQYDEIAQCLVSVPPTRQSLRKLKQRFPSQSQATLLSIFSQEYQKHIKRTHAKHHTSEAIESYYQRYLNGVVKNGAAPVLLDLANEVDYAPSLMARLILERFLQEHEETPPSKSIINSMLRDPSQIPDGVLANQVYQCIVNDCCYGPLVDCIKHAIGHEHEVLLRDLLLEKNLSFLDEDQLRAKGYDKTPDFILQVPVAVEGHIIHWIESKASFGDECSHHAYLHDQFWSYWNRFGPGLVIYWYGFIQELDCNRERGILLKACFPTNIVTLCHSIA
Chain of UniProt P05937 (P05937 whole entry, looked up): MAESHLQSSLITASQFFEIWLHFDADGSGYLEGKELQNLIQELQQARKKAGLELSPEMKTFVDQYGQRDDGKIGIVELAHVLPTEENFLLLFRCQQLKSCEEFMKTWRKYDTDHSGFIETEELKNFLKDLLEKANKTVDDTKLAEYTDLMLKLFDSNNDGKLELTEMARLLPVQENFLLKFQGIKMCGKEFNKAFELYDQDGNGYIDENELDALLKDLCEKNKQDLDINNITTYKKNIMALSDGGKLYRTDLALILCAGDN
Chain of UniProt O15234 (O15234 whole entry, looked up): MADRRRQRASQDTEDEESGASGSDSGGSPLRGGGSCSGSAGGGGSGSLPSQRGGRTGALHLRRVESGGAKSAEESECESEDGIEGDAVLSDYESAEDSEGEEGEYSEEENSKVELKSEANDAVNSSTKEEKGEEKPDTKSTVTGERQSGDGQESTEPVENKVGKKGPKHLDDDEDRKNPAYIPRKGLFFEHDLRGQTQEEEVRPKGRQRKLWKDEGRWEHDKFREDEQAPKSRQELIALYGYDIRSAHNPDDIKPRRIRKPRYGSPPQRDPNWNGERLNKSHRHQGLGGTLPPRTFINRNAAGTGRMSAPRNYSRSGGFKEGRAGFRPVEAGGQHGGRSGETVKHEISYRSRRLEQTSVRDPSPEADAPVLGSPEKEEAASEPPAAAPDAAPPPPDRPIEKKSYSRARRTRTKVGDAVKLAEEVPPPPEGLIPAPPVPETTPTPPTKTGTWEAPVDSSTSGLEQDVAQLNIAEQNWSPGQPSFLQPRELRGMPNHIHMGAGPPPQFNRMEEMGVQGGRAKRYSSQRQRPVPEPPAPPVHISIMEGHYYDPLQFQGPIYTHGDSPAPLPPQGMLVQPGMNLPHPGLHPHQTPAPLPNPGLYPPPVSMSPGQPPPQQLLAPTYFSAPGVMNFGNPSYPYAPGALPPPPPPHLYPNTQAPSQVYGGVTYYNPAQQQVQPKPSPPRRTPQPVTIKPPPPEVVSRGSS
Chain of UniProt Q8WUD6 (Q8WUD6 whole entry, looked up): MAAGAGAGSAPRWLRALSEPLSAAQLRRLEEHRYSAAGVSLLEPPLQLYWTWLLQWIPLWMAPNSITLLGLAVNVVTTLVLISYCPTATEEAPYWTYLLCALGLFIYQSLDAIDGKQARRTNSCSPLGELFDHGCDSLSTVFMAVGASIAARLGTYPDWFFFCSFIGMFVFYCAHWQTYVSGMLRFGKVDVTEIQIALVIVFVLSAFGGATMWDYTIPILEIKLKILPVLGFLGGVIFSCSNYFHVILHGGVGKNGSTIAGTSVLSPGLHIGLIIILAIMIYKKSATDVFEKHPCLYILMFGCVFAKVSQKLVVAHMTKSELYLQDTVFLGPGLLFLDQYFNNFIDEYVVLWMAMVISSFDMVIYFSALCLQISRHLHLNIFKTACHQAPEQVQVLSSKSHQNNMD
Chain of UniProt Q6P5X5 (Q6P5X5 whole entry, looked up): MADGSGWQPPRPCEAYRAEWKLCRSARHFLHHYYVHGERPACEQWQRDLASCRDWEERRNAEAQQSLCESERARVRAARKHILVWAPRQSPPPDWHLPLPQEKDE
Chain of UniProt Q14061 (Q14061 whole entry, looked up): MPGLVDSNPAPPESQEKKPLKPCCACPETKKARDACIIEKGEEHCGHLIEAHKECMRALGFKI
Chain of UniProt Q6ZU80 (Q6ZU80 whole entry, looked up): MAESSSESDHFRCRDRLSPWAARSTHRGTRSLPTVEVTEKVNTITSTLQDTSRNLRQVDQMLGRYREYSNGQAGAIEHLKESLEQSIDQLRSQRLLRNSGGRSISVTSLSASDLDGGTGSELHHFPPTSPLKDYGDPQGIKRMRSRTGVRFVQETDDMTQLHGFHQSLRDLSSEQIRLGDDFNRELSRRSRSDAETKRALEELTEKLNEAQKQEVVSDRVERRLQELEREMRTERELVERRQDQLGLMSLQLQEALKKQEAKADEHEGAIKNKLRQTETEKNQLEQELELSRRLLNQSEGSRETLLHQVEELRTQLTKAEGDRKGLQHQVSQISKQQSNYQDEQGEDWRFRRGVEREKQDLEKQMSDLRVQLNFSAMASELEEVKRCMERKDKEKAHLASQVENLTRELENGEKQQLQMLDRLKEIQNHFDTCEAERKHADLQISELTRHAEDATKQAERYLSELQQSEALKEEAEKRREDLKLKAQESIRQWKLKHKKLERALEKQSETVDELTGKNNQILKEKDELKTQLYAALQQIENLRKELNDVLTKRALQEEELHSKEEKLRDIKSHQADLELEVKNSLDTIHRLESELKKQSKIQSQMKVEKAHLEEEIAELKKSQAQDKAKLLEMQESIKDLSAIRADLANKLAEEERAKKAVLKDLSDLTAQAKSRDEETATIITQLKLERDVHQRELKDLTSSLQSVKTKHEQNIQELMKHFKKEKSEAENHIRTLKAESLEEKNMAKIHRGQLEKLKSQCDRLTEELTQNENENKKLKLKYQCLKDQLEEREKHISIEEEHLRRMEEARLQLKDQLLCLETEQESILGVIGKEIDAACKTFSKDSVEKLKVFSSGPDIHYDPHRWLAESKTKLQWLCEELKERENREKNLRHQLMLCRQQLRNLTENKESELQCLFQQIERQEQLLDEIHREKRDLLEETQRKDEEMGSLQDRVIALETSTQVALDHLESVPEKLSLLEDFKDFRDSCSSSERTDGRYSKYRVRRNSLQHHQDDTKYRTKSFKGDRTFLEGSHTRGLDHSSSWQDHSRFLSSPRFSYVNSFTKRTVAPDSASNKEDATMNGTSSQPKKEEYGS

Turning to CSTF2 (UniProt P33240), the log2 fold change was 0.015 in assay [1]; -0.054 in assay [2]; 0.086 in assay [3]; -0.031 in assay [4]; -0.028 in the assay with entinostat; -0.08 in the assay with vorinostat. Further, the log2 fold change was -0.011 with citarinostat; 0.07 with silmitasertib; -0.049 in assay [5]; -0.042 in [6]; 0.022 with entospletinib.

C15orf41 (UniProt Q9Y2V0): the log2 fold change in [1] is -0.076; in assay [2], -0.046; in assay [4], -0.061; in the assay with entinostat it was -0.01; in the assay with vorinostat, 0.069; in the assay with citarinostat it was 0.07. In addition, the figures for the log2 fold change (in [5]; in [6]; with entospletinib) were 0.023, -0.007 and 0.032, respectively.

As to CRMP1 isoform 2 (UniProt Q14194), the log2 fold change in assay [1] was -0.121; in assay [2], 0; in assay [4], -0.099; in the assay with entinostat it was -0.055; in the assay with vorinostat, 0.193.

With CASC3 (UniProt O15234), the log2 fold change in assay [1] was 0.015; in [2] it was 0.238; in assay [3], -0.01; in assay [4], 0.001; with entinostat, -0.039; with vorinostat, -0.072. For the same target, the log2 fold change in the assay with citarinostat was 0; with silmitasertib it was 0.054; in [5] it was 0.24; in [6], -0.133; in the assay with entospletinib, 0.485 (active).

With CORO2A (UniProt Q92828), the log2 fold change is 0.069 in assay [1]; -0.027 in assay [2]; -0.287 (active) in [3]; -0.085 in [4]; -0.061 in the assay with entinostat; 0.027 with vorinostat. In addition, the log2 fold change with citarinostat is -0.114; with silmitasertib, -0.019; in [6], -0.212; with entospletinib, 0.078.

In the case of CDK12 (UniProt Q9NYV4), the log2 fold change in assay [1] was -0.002; in assay [2], 0.005; in [3] it was 0.06; in assay [4], 0.01; with entinostat, 0.005; in the assay with vorinostat, 0.089. Besides, the log2 fold change is -0.051 with citarinostat; -0.081 with silmitasertib; 0.179 in [5]; -0.242 in assay [6]; 0.058 with entospletinib.

Consider CSNK2B (UniProt P67870), for which the log2 fold change is -0.017 in assay [1]; 0 in assay [2]; 0.006 in assay [3]; 0.084 in assay [4]; -0.008 with entinostat; 0.021 with vorinostat. Further, the log2 fold change was 0.036 with citarinostat; 0.377 (active) with silmitasertib; -0.011 in [5]; -0.02 in assay [6]; 0.077 in the assay with entospletinib.

On to CHPT1 (UniProt Q8WUD6), for which the log2 fold change in assay [1] is 0; in [2] it was -0.039; in assay [3], -0.059; with entinostat it was 0.062; in the assay with vorinostat it was 0.066; with citarinostat it was 0.002. For the same target, the log2 fold change with silmitasertib is -0.042; in assay [5], -0.049; in assay [6] it was 0.019; in the assay with entospletinib, 0.047.

As for CALB1 (UniProt P05937), the log2 fold change is -0.029 in assay [1]; -0.014 in assay [2]; -0.161 in assay [3]; -0.041 in [4]; 0.022 with entinostat; -0.027 with vorinostat. Further, the log2 fold change in the assay with citarinostat was 0.062; in the assay with silmitasertib, 0.006; in assay [5] it was 0.016; in assay [6] it was -0.035; with entospletinib, -0.016.

On to CHAF1A (UniProt Q13111), for which the log2 fold change in assay [1] is 0.087; in assay [2], 0.046; in [3], 0.036; with entinostat, -0.141; with vorinostat, 0.121; in the assay with citarinostat it was 0.005. Further, the log2 fold change was -0.019 with silmitasertib, -0.167 in assay [5], -0.439 (active) in assay [6] and -0.126 in the assay with entospletinib.

On to CEP128 (UniProt Q6ZU80), for which the log2 fold change was -0.182 in assay [1]; -0.029 in assay [2]; 0.095 in assay [3]; -0.234 in assay [4]; -0.112 with entinostat; -0.087 with citarinostat. The log2 fold change in the assay with silmitasertib was -0.191; in assay [6], -0.068; in the assay with entospletinib, -0.064.

As for C22orf39 (UniProt Q6P5X5), the log2 fold change was 0.093 in assay [1]; -0.036 in assay [2]; -0.106 in [3]; 0.037 in the assay with entinostat; 0.016 with silmitasertib; 0.089 in assay [5].

Regarding CRTC2 (UniProt Q53ET0), the log2 fold change in assay [1] was -0.814 (active); in assay [2], -0.001; in assay [3], -0.13; in [4] it was 0.038; in the assay with entinostat, 0.004; with citarinostat it was -0.099. The log2 fold change in the assay with silmitasertib is 0.092; in assay [5], -0.125; in [6] it was -0.143; in the assay with entospletinib it was -0.038.

Turning to CCNC (UniProt P24863), the log2 fold change in assay [1] is -0.032; in [2] it was -0.105; in [3] it was -0.017; in assay [4], -0.033; with entinostat, 0.04; in the assay with vorinostat, -0.039. For the same target, the results for the log2 fold change (with silmitasertib; in assay [5]) were 0.183 and 0.039, respectively.

Consider CLPTM1L (UniProt G5E9Z2), for which the log2 fold change in [1] is 0.139; in [2] it was 0.237; in assay [3] it was -0.175; in assay [4], -0.028; with entinostat, -0.012; with vorinostat, 0.022. For the same target, the log2 fold change is -0.05 with silmitasertib and 0.445 in assay [5].

Consider COX17 (UniProt Q14061), for which the log2 fold change was -0.002 in assay [1]; 0.017 in assay [2]; -0.088 in assay [3]; 0.052 in [4]; 0.048 with entinostat; -0.077 with vorinostat. Also, the log2 fold change in the assay with silmitasertib is 0.119; in assay [5], -0.141.
